# High-throughput results deposited in PubChem by several laboratories.
# LANA DNA inh: inhibitors of KSHV C-LANA binding to DNA, primary screen, biochemical, fluorescence polarization, FAM-LBS DNA, MBP-C-LANA, single point. inhibition, % at 9 µM. actives 0.078% (n = 340,000). AID 504423, 2011;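 active means highest replicate inhibition at or above 60% at 9 µM, even if other replicates fall short; inactive means all replicates below 60% inhibition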
# MEX-5 binding: MEX-5 zinc finger RNA-binding disruptors – biochemical, C. elegans, fluorescence polarization, MLPCN library, primary screen; Zinc finger protein mex-5 (Caenorhabditis elegans), Q9XUB2; MEX-5/FITC-TCR2 RNA binding; hits give low values; activity score (negative = inhibition of binding), % at 10 µM; actives 0.38% (n = 300,000);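 active means inhibition past about -25% in most replicates, and total fluorescence under double the plate's negative control median, limit read from the data; inconclusive means replicates evenly split on the limit, or fluorescence at least double controls; inactive means too little inhibition in most replicates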
# E coli Lon inh: inhibitors of E. coli Lon protease, primary screen, biochemical, fluorescence polarization; P0A9M0; purified E. coli Lon protease; inhibition, % at 7.94 µM; actives 0.42% (n = 360,000); AID 602123, 2011; in the data active means inhibition above about 13%, passing the limit was not always enough
# GLD-1 TGE inh: GLD-1/TGE RNA complex disruptors, primary screen, biochemical, fluorescence polarization; AID 2280, 2010; actives 0.44% (n = 320,000); purified GLD-1 + fluorescein TGE RNA; inhibition, % at 5.96 µM;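 active means percent inhibition above a per-plate cutoff, the plate mean of test compounds plus 3 SD, cut at about 30% in these data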
# BCLXL inh: inhibitors of human Bcl-xL, primary screen, biochemical, fluorescence polarization, HTS | GST-Bcl-xL / FITC-Bim BH3 peptide fluorescence polarization | actives 0.7% (n = 320,000) | inhibition, % at 10.9 µM;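 active means inhibition above the mean of all tested compounds plus 3 SD, cutoff set per campaign, cut at about 30% in these data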;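 further: inhibitors lower millipolarization by displacing the labeled peptide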
# Keap1 Nrf2 FP: Keap1-Nrf2 protein-protein interaction inhibitors, primary screen, biochemical, fluorescence polarization, single point; inhibition, % at 9.4 µM; Keap1 Kelch-Nrf2 peptide fluorescence polarization, 1536-well; actives 0.15% (n = 340,000); in the data active means inhibition above about 12%; inconclusive means no clear call, values can overlap the other calls; inactive means below about 7.3%;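 further: human Keap1 Kelch domain with fluorescein labeled Nrf2 9mer peptide probe; higher means more block of Keap1 binding to Nrf2 peptide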
# Target sequence (Q14145 whole entry, looked up, the tested form may be a part): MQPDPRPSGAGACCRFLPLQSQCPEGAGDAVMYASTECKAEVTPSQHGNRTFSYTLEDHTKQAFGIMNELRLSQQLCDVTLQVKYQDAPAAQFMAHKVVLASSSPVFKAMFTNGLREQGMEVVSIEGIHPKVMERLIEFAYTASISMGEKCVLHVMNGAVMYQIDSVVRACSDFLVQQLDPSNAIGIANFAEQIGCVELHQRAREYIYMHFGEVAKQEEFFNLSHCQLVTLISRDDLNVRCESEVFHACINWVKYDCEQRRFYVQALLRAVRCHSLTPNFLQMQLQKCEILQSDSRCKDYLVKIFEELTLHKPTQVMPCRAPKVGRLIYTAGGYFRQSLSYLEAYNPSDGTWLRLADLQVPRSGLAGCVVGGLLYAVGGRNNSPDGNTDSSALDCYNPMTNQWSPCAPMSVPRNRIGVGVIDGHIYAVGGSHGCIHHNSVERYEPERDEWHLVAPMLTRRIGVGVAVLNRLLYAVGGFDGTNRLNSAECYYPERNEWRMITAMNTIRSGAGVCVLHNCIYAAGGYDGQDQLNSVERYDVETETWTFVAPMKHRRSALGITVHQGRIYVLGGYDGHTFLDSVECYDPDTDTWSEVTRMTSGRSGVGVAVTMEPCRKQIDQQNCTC
# Hits are given with their value; n = inactive; u = inconclusive; x = not tested or not shown. In the library only some 1.2% were active in any assay of this set; here they are far more common.
SMILES,LANA DNA inh,MEX-5 binding,E coli Lon inh,GLD-1 TGE inh,BCLXL inh,Keap1 Nrf2 FP
Cc1ccc(NC(=O)C(=O)NCCN2CCN(S(C)(=O)=O)CC2)cc1C,n,n,n,n,n,n
COC(=O)COc1ccc(/C=C2/NC(=O)N(CC(=O)OC)C2=O)cc1,n,n,n,n,n,n
N=C1C(c2nc3ccccc3[nH]2)=C(O)CN1c1ccc(CC(=O)O)cc1,n,-84.9,n,n,n,n
Cc1ccc(CNC(=O)C2CCN(S(=O)(=O)c3c(C)noc3/C=C/N(C)C)CC2)cc1,n,n,n,n,n,n
N#C/C(=C\c1ccc([N+](=O)[O-])o1)C(=O)Nc1ccc(F)cc1,n,n,n,n,41,n
COC(=O)CCCC1=CC2=CC(=O)C(C)(OC(=O)CCc3ccccc3)C(=O)C2=CO1 (stereo not given),n,n,n,48,46,n
CC1(OC(=O)c2ccco2)C(=O)C=C2C=C(c3ccsc3)OC=C2C1=O (stereo not given),x,n,x,n,n,x
O=C(O)C1CN(c2nc(Cl)ccc2[N+](=O)[O-])C1,n,n,n,n,n,n
Cc1cc2cc(C(c3nnnn3Cc3ccccc3)N3CCc4ccccc43)c(=O)[nH]c2cc1C (stereo not given),n,n,n,n,31.2,n
O=C1/C(=C/C=C/c2ccccc2)Oc2c1ccc(O)c2CN1CCN(CCO)CC1,n,n,n,n,n,n
N#C/C(=C\c1c(Oc2ccccc2F)nc2ccccn2c1=O)C(=O)NC1CCS(=O)(=O)C1 (stereo not given),n,n,n,n,n,n
COCCNC(=O)C1CCCN(Cc2ccccc2F)CC1 (stereo not given),x,x,n,x,x,x
CCOn1c(=O)c(-c2cc3ccccc3o2)[n+]([O-])c2ccccc21,n,-43,n,n,n,n
CCCCCCc1ccc(N2C[C@H](C)[C@@H](CC(=O)NCc3ccccc3)C2=O)cc1,n,n,n,41,n,n
O=[N+]([O-])c1c(NCCCO)cc(Sc2nc3ccccc3s2)c2nonc12,n,n,n,n,44.0,n
Cc1ccc(S(=O)(=O)NC(=O)C2(C)CCN2C(=O)Cc2ccc(Cl)cc2Cl)cc1 (stereo not given),x,x,n,x,x,x
Cc1ccc(S(=O)(=O)N2CCCC2)cc1C(=O)Nc1ccc(-n2cnnn2)cc1,n,x,n,n,n,n
CC(=O)Nc1ccc(NC(=O)COC(=O)c2c3c(nc4ccccc24)CCN(Cc2ccccc2)C3)cc1,n,n,n,n,n,n
COc1ccccc1C1C=C(c2ccc(Cl)cc2)Nc2nc(NS(C)(=O)=O)nn21 (stereo not given),x,n,x,70.6,66.3,x
COc1cccc2sc3ccc(NCCC4CCCN4C)cc3c(=O)c12 (stereo not given),n,n,n,36,33,n
Cc1ccccc1Nc1n[nH]c(=S)s1,x,x,n,x,x,x
CC(C)(C)n1nnnc1C(c1cc2ccccc2o1)N(CCC#N)Cc1ccccc1 (stereo not given),x,x,n,x,x,x
Cc1ccc(/C=C2\SC(=S)N(Cc3ccccc3)C2=O)o1,n,x,n,n,n,n
CC1(C(=O)NS(=O)(=O)c2ccc(Cl)cc2)CCN1C(=O)C1CC1 (stereo not given),x,x,n,x,x,x
O=C1NC(=O)/C(=C\c2ccc(O)cc2O)S1,n,n,n,n,31,n
SMILES,LANA DNA inh,MEX-5 binding,E coli Lon inh,GLD-1 TGE inh,BCLXL inh,Keap1 Nrf2 FP
COC(=O)CCC(=O)OC1(C)C(=O)C=C2C=C(C3CC3)N(c3ccc(CO)cc3)C=C2C1=O (stereo not given),x,-36,x,45,64,x
Cn1c(N)c(C(=O)CSc2nnc(C3CC3)n2Cc2ccccc2)c(=O)[nH]c1=O,n,x,n,n,n,n
Cc1cccc([N+](=O)[O-])c1NC(=O)CSc1nnc2ccccn12,n,x,n,n,n,n
COc1ccc(S(=O)(=O)N2CCOC23CCN(S(=O)(=O)c2ccccc2)CC3)cc1,n,n,n,n,n,n
COC(=O)c1cc(NC(=O)c2ccccc2)c(=O)oc1C/C=N\OCc1ccc(Cl)cc1Cl,n,n,n,n,n,n
CCOc1ccc(S(=O)(=O)Nc2cc(NS(=O)(=O)c3ccc(OCC)cc3)cc(C(=O)O)c2)cc1,n,x,n,n,x,22
O=c1[nH]c2cc3c(cc2cc1CN(CCCO)Cc1nnnn1Cc1ccc(F)cc1)OCO3,n,n,n,n,33.4,n
Cc1ccc(-c2nc3ncccc3o2)cc1NC(=O)c1ccccc1,n,n,n,n,n,n
Cc1noc(/C=C/N(C)C)c1S(=O)(=O)N1CCC(C(=O)O)CC1,n,-30.4,n,n,n,n
Cc1ccc(S(=O)(=O)N(C)Cc2ccc(C(=O)N/N=C3\CC(=O)CC(C)(C)C3)cc2)cc1,n,n,n,n,n,n
O=C(O)c1c2c(nc3ccccc13)/C(=C/c1ccc(O)cc1)CC2,n,-30,n,n,36,n
CC1(C)Cc2c(C#N)c(N3CCN(C(=O)c4ccccc4Cl)CC3)nc(-c3ccco3)c2CS1,n,n,n,n,33,n
CCCc1cc(=O)oc2cc(OC(=O)CN3C(=O)NC4(CCCC4)C3=O)ccc12,n,n,n,n,n,n
COC(=O)/C=C1\C(=O)N(c2nc3ccccc3s2)C(=S)N1c1ccc(F)cc1,n,-29.8,n,n,n,n
COC(=O)CCCC1=CC2=C(c3ccccc3)C(=O)C(C)(OC(=O)C3CCCC3)C(=O)C2=CN1CCc1ccccn1 (stereo not given),n,n,n,n,n,n
CN(C)S(=O)(=O)N1C(=O)c2ccccc2C1=O,n,n,n,n,n,n
Cc1cc2ccccc2n1CCNC(=O)C1CCCCC1,n,n,n,n,n,n
N#CC1=C(N)N2C(=C(C#N)C1c1ccccc1)Sc1ccccc12 (stereo not given),x,-32.5,x,n,n,x
O=C(CSc1nc(-c2ccccc2Cl)ns1)NCc1ccco1,n,n,n,n,n,n
CCN1CCN(Cc2c(O)ccc3c2O/C(=C\c2ccc(C)cc2)C3=O)CC1,n,-29,n,n,40,n
COc1ccc2cc(/C=C3\SC(=S)NC3=O)c(N3CCOCC3)nc2c1,n,-26,n,n,n,n
Cc1cc(C)c[n+](C2=C([O-])c3ccccc3C(=O)/C2=N\S(=O)(=O)c2cccs2)c1,n,n,n,n,n,n
CC(NC(=O)Nc1ccc(O)cc1)(C(F)(F)F)C(F)(F)F,n,n,n,n,n,n
CCN1CCc2nc3sc(C(=O)N4CCc5ccccc5C4)c(N)c3cc2C1,n,n,n,n,n,n
CCCCNC(=O)c1ccc2nc(-c3ccco3)c(-c3ccco3)nc2c1,n,n,n,n,40.6,n
O=c1[nH]n(-c2ncnc3c2cnn3-c2ccccc2)c(=O)c2ccccc12,n,-38.6,n,n,n,n
